For orientation: viability means a read-out of living cells in per cent, often relative to untreated cells.

About 360 (15%) of roughly 2,400 compounds were called active. The list is a sample of the results. Measured potencies and affinities stand elsewhere. Values without a mark were called inactive.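 Rule for the calls: active = viability falls under 70% at one or more tested concentrations, taken as toxicity; inactive = viability stays over 70% at every dose.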

The test can be described thus: viability loss in HeLa cells – cytotoxicity control for MgcRacGAP inhibitor project, dose response (AID 624300).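 Note: 100% = median of untreated control wells on the same plate.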 As to conditions: CellTiter-Glo luminescence, 24 h; series mostly up to 100 µM; viability: at the top concentration. Background: ATP-based viability assays read luminescence as a measure of living cells.
In the case of `O=C(Nc1n[nH]c(=S)s1)c1ccco1`, the “viability” value was 102%.

Consider `CN(Cc1ccccc1)Cc1c(O)ccc2ccccc12`, for which the “viability” value was 97.2%. In the case of `COc1ccc(CN2CCC(C(N)=O)CC2)cc1OCc1ccccc1`, the “viability” value is 98%. Turning to `COC(=O)c1cc(NCc2ccccc2F)ccc1N1CCOCC1`, the “viability” value is 105%. On to `COc1ccc(CN2CCN(Cc3ccc4ccccc4c3)CC2)cc1OC`, for which the “viability” value was 85.3%. Turning to `COc1cc2cc(NC(C)=O)cc(NCc3ccccc3)c2cc1OC`, the “viability” value is 104%.

For `Cc1nc2ccc(-c3nc4ccc(N)cc4[nH]3)cc2[nH]1`, the “viability” value is 86.7%. Take `Cc1nc(Cc2nnc(SCC(=O)N3CCN(c4ccc(O)cc4)CC3)o2)cs1`: the “viability” value is 100%.

On to `Nc1nc(=S)ss1`, for which the “viability” value is 97.5%. The result for `COc1cc(/C=C/c2ccc3cccc(O)c3n2)ccc1O` reads 100% [at 25 µM]; that for `C=CCn1c(N/N=C/c2ccc(O)cc2)nc2ccccc2c1=O`, 93.4%; that for `COc1cc(/C=C/C(C)=NNc2ccccc2)ccc1O`, 98.3%.

Consider `COc1cc(/C=N/NC(=O)c2cc(-c3ccccc3OC(C)C)nc3ccccc23)ccc1O`, for which the “viability” value was 106%. The result for `COc1cc(/C=N/n2c(C)nc3ccccc3c2=O)ccc1O` reads 102%.

As for `CCCc1nc2ccccc2c(=O)n1/N=C/c1ccc(O)c(O)c1`, the “viability” value is 80.7%.

As to `COc1cc(/C=C/c2nc3ccccc3c(=O)[nH]2)ccc1O`, the “viability” value was 83.4%. With `O=c1[nH]c2ccccc2nc1/C=C/c1ccc(O)cc1`, the “viability” value was 88.1%. The result for `O=C(CN1CCN(c2ccc(O)cc2)CC1)NCC(=O)Nc1ccc(F)c(F)c1F` reads 112%; that for `Cc1cccc(Nc2n[nH]c(=S)s2)c1C`, 95.3%; that for `CN1CCN(CCCNCc2cn(CCC#N)c3ccccc23)CC1`, 95.5%. For the compound `COc1ccc(NC2CCCN(C(=O)CCc3cccc(F)c3)C2)cc1` (stereo unspecified), the “viability” value was 101%. Regarding `COc1cc(C)c(N)cc1C(C)C`, the “viability” value is 105%. For `CCOC(=O)c1[nH]c2cc(OC)c(OC)cc2c1N` the value was 106%; for `COc1ccc(N2CCN(C(C)C(=O)N3CCCC3)CC2)cc1` (stereo unspecified), 97%; for `CC(=O)N1CCN(CC(O)COc2ccc(Br)cc2)CC1` (stereo unspecified), 104%. With `O=C1C2C3C=CC(CC3)C2C(=O)N1/N=C/c1ccc(O)c(O)c1` (stereo unspecified), the “viability” value was 98.9%. Consider `CCOC(=O)c1[nH]c2ccccc2c1NC(=S)Nc1cccc(C)c1`, for which the “viability” value is 103%.

Consider `COc1ccc(NCc2cc3cc(OC)ccc3[nH]c2=O)cc1`, for which the “viability” value is 83.8%. Regarding `COc1ccc(OC(=O)COc2cc(C)ccc2C)cc1`, the “viability” value is 105%. Take `COc1ccc(OC(=O)COc2ccc(C)cc2)cc1`: the “viability” value was 99.3%.

In the case of `Nc1c(Cl)ncnc1NCCc1ccc(O)cc1`, the “viability” value was 92.8%. As for `CCOC(=O)/C(C#N)=C1\C(=O)N(Cc2ccccc2)c2ccccc21`, the “viability” value was 95%. For the compound `COc1ccc(OC)c(CN2CCN(Cc3cccc4ccccc34)CC2)c1`, the “viability” value was 87.5%. Take `COc1ccc(CN2CCN(Cc3c[nH]c4ccccc34)CC2)c(OC)c1`: the “viability” value was 82.3%.

Turning to `CCOC(=O)N/N=C/c1ccc(N2CCOCC2)s1`, the “viability” value is 92.2%.

As to `Nc1ccc2nc(N)sc2c1`, the “viability” value was 105%. For `Nc1ccc(-c2nc3ccc(N)cc3o2)cc1` the value was 91.5%; for `COc1ccccc1CNC(=O)C[C@@H]1C[C@H]2c3cc(N(C)C)ccc3O[C@H]2[C@H](CO)O1`, 105%; for `COc1cc(N2C(=O)C=CC2=O)ccc1N1C(=O)C=CC1=O`, 106%. `COc1ccc(NC2CCCN(C(=O)C3(C)CCCCC3)C2)cc1` (stereo unspecified): the “viability” value was 100%. For `COc1cc(CN2CCN(C(=O)c3cccc4ccccc34)CC2)cc(OC)c1OC` the value was 96.3%; for `O=C(N/C(=C\c1ccc(O)cc1)C(=O)N1CCCCC1)c1ccccc1`, 102%; for `S=c1[nH]nc(-c2ccncc2)n1/N=C/C=C/c1ccccc1`, 109%. As for `COc1cccc(OC)c1OCCCN1CCOCC1`, the “viability” value is 103%.

As to `CCOC(=O)c1[nH]c2ccccc2c1NC(=S)Nc1ccccc1`, the “viability” value is 103%. `CCC(=O)Nc1ccc(Nc2ccccc2)cc1`: the “viability” value is 118%. The result for `COc1cccc2[nH]c(C(=O)NN)c(N)c12` reads 90.4%. As for `CC1CN(CCOCCOc2ccccc2-c2ccccc2)CC(C)O1` (stereo unspecified), the “viability” value is 87.1%. For the compound `O=C1C(Cl)=C(NC(=O)c2ccccc2)C(=O)C(Cl)=C1NC(=O)c1ccccc1`, the “viability” value is 106%.

Take `O=C1c2ccccc2NC(c2ccc(O)cc2)N1/N=C/c1ccc(O)cc1` (stereo unspecified): the “viability” value was 100%. In the case of `COc1ccc(NC2CCCN(C(=O)c3ccccc3C(F)(F)F)C2)cc1` (stereo unspecified), the “viability” value is 94.8%. On to `COC(=O)c1cc(NCc2c(F)cccc2Cl)ccc1N1CCOCC1`, for which the “viability” value is 106%. For `COc1ccc(C=Nc2ccc3[nH]ncc3c2)c(O)c1` the value was 101%; for `COc1ccc2[nH]c3c(=O)n(Cc4ccc(C(=O)N5CCC(C(N)=O)CC5)cc4)c(=S)[nH]c3c2c1`, 80.8%; for `CCOC(=O)c1[nH]c2ccc(OC)cc2c1NC(=O)c1ccccc1C(=O)O`, 83.2%. Regarding `COc1ccc2[nH]c3c(=O)n(CCCCC(=O)N4CCC(C(N)=O)CC4)c(=S)[nH]c3c2c1`, the “viability” value is 109%. Take `CCOC(=O)C1CCN(C2=NC(=O)/C(=C/c3ccc(O)cc3)S2)CC1`: the “viability” value was 96.4%. For `c1ccc(-c2ccccc2OCCOCCN2CCOCC2)cc1` the value was 85.7%. For the compound `COc1cc(NC(C)CCCNC(C)C)c2ncccc2c1OC` (stereo unspecified), the “viability” value was 93.5%. As to `C=CCc1cc(OC)ccc1OCCN1CC(C)OC(C)C1` (stereo unspecified), the “viability” value was 95.6%. As for `Cc1cc(O)ccc1NC(=O)c1ccccc1`, the “viability” value is 94%.

`O=C(Cc1coc2cc(O)ccc12)N1CCN(S(=O)(=O)c2ccc(Br)cc2)CC1`: the “viability” value was 90.8%. `S=C(NCCN1CCOCC1)Nc1ccc(Nc2ccccc2)cc1`: the “viability” value was 97.8%. As for `CCN(Cc1ccccc1)C1CCN(Cc2ccc(SC)cc2)CC1`, the “viability” value is 97.6%.

Consider `COc1ccc(CN2CCN(Cc3ccccc3F)CC2)c(OC)c1`, for which the “viability” value is 92.1%. As to `CC1CCCCN1CC(=O)Nc1ccc(N2CCCCCC2)cc1` (stereo unspecified), the “viability” value was 105%.

Consider `CC(=O)N1CCN(c2ccc(NCc3cccs3)cc2)CC1`, for which the “viability” value was 104%. On to `Oc1ccc(/C=N/NC(=S)N2CCOCC2)cc1`, for which the “viability” value is 107%. For `Cc1c(NC(=S)N/N=C/c2ccc(O)cc2)c(=O)n(-c2ccccc2)n1C`, the “viability” value is 90.6%. Take `COc1cc(CN2CCN(C(=O)CC(C)C)CC2)cc(OC)c1O`: the “viability” value is 91.8%. Consider `O=C(O)CCCNC(=O)/C=C/c1ccco1`, for which the “viability” value was 103%. For `O=C(/C=C\c1ccco1)c1ccc(NC(=O)c2ccco2)cc1` the value was 101%; for `O=C(O)CCCN1C(=O)/C(=C\c2ccco2)SC1=S`, 94%; for `CCCN1C(=O)S/C(=C/c2ccc(N3CCOCC3)o2)C1=O`, 85%.

With `CCn1c(=S)[nH]c2c(=O)n(C)c(=O)n(C)c21`, the “viability” value is 90.8%. On to `COc1cc(/C=N/NC(=O)CCN2CCN(C(c3ccccc3)c3ccccc3)CC2)ccc1O`, for which the “viability” value was 106%.

For the origin of these results see PubChem BioAssay AID624300 (Southern Research Specialized Biocontainment Screening …, 2012).
